Where “and” joins values, the source holds several entries; their conditions need not be identical. Identical values can stand only once. Hit rate of the full screen: of about 5,500 compounds, about 2,000 (36%) were called active. Another 18% or so got no clear call; they are omitted. No stated cut-off is given here; in the data, active means normalized growth mostly below about 0.91 (no sharp cut-off); inconclusive means no clear call, values can overlap the other calls; inactive means mostly above about 0.92. The list shows a part of the results.
Assay: chemical genetic growth profiling, strain panel (AID 1159580);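 further: tested at 20 µM; growth read once vehicle control cultures reached saturation at 30 °C; 1 = growth at the plate median or of vehicle wells; lower values mean less growth of the strain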
Conditions: S. cerevisiae deletion strains, growth OD

Measured: normalized growth

CCCCCCCCCCCCCCCC[N+](C)(C)C
active: locus YAL013W, strain DEP1, active compounds read low 0.0576 | locus YAL021C, strain ccr4, active compounds read low 0.0584 | locus YAL026C, strain drs2, active compounds read low 0.0563 | locus YAL030W, strain snc1, active compounds read low 0.0653 | locus YBL061C, strain skt5, active compounds read low 0.057 | locus YBR009C, strain hhf1, active compounds read low 0.06 | locus YBR021W, strain FUR4, active compounds read low 0.123 | locus YBR023C, strain chs3, active compounds read low 0.0601 | locus YBR171W, strain sec66, active compounds read low 0.0733 | locus YBR229C, strain ROT2, active compounds read low 0.0267 | locus YBR231C, strain swc5, active compounds read low 0.0573 | locus YBR279W, strain paf1, active compounds read low 0.0573 | locus YCL011C, strain gbp2, active compounds read low 0.055 | locus YCL016C, strain dcc1, active compounds read low 0.0605 | locus YCL029C, strain bik1, active compounds read low 0.0609 | locus YCL061C, strain MRC1, active compounds read low 0.0602 | locus YCL069W, strain vba3, active compounds read low 0.0611 | locus YCR088W, strain abp1, active compounds read low 0.0586 | locus YDL005C, strain med2, active compounds read low 0.0729 | locus YDL035C, strain GPR1, active compounds read low 0.0499 | locus YDL040C, strain nat1, active compounds read low 0.0563 | locus YDL074C, strain BRE1, active compounds read low 0.0802 | locus YDL101C, strain DUN1, active compounds read low 0.0512 | locus YDL134C, strain PPH21, active compounds read low 0.0552 | locus YDL185W, strain tfp1, active compounds read low 0.0826 | locus YDL192W, strain arf1, active compounds read low 0.0605 | locus YDR001C, strain nth1, active compounds read low 0.0561 | locus YDR069C, strain doa4, active compounds read low 0.0578 | locus YDR101C, strain arx1, active compounds read low 0.0591 | locus YDR137W, strain rgp1, active compounds read low 0.0808 | locus YDR150W, strain NUM1, active compounds read low 0.0572 | locus YDR159W, strain sac3, active compounds read low 0.0724 | locus YDR162C, strain NBP2, active compounds read low 0.0544 | locus YDR195W, strain ref2 0.0903 | locus YDR297W, strain sur2, active compounds read low 0.0606 | locus YDR318W, strain mcm21, active compounds read low 0.0624 | locus YDR334W, strain swr1, active compounds read low 0.0599 | locus YDR335W, strain msn5, active compounds read low 0.0601 | locus YDR388W, active compounds read low 0.0556 | locus YDR392W, strain spt3, active compounds read low 0.0767 | locus YDR502C, strain sam2, active compounds read low 0.0598 | locus YEL003W, strain gim4, active compounds read low 0.0527 | locus YEL037C, strain rad23, active compounds read low 0.0584 | locus YEL061C, strain CIN8 (second series), active compounds read low 0.0593 | locus YEL061C, strain CIN8, active compounds read low 0.0474 | locus YER015W, strain faa2, active compounds read low 0.0592 | locus YER016W, strain bim1, active compounds read low 0.0587 | locus YER110C, active compounds read low 0.0715 | locus YER111C, strain swi4, active compounds read low 0.0703 | locus YER155C, strain BEM2 (second series), active compounds read low 0.0841 | locus YER155C, strain BEM2, active compounds read low 0.0716 | locus YER167W, strain BCK2, active compounds read low 0.0534 | locus YFR010W, strain ubp6, active compounds read low 0.0598 | locus YGL078C, strain dbp3, active compounds read low 0.0583 | locus YGL086W, strain mad1, active compounds read low 0.055 | locus YGL167C, strain pmr1, active compounds read low 0.0703 | locus YGL173C, strain kem1, active compounds read low 0.0795 | locus YGL227W, strain vid30, active compounds read low 0.0598 | locus YGL240W, strain doc1, active compounds read low 0.0655 | locus YGL248W, strain PDE1, active compounds read low 0.0448 | locus YGL253W, strain hxk2, active compounds read low 0.0528 | locus YGR078C, strain PAC10, active compounds read low 0.0545 | locus YGR135W, strain pre9, active compounds read low 0.0674 | locus YGR229C, strain SMI1, active compounds read low 0.0636 | locus YGR252W, strain gcn5, active compounds read low 0.153 | locus YHR013C, strain ard1, active compounds read low 0.0817 | locus YHR027C, strain rpn1, active compounds read low 0.0592 | locus YHR030C, strain SLT2, active compounds read low 0.0556 and 0.0924 | locus YHR079C, strain IRE1 (second series), active compounds read low 0.0564 | locus YHR079C, strain IRE1, active compounds read low 0.0965 | locus YHR094C, strain hxt1, active compounds read low 0.0577 | locus YHR129C, strain ARP1, active compounds read low 0.0524 | locus YHR142W, strain chs7, active compounds read low 0.062 | locus YHR200W, strain rpn10, active compounds read low 0.0595 | locus YIL066C, strain RNR3, active compounds read low 0.0478 | locus YIL073C, strain SPO22, active compounds read low 0.0966 | locus YIL125W, strain kgd1, active compounds read low 0.0641 | locus YIR030C, strain dcg1, active compounds read low 0.0583 | locus YJL092W, strain hpr5, active compounds read low 0.0559 | locus YJL095W, strain BCK1 (second series), active compounds read low 0.0547 | locus YJL095W, strain BCK1, active compounds read low 0.049 and 0.0904 | locus YJL115W, strain asf1, active compounds read low 0.0708 | locus YJL129C, strain trk1, active compounds read low 0.0757 | locus YJL134W, strain LCB3, active compounds read low 0.0478 | locus YJL154C, strain vps35, active compounds read low 0.0607 | locus YJL164C, strain tpk1, active compounds read low 0.0535 | locus YJL166W, strain qcr8, active compounds read low 0.0568 | locus YJL168C, strain set2, active compounds read low 0.0569 | locus YJL187C, strain SWE1 (second series), active compounds read low 0.0409 | locus YJL187C, strain SWE1, active compounds read low 0.0593 | locus YJR043C, strain POL32, active compounds read low 0.0614 | locus YJR066W, strain TOR1, active compounds read low -0.00145

From PubChem BioAssay AID1159580 (chemical genetic matrix, 2015)
